# DT40 TDP1 no CPT = qHTS for Inhibitors of human tyrosyl-DNA phosphodiesterase 1 (TDP1): qHTS in cells in absence of CPT | actives 15% (n = 420,000) | DT40 Tdp1-/- hTDP1 cells, no CPT, ATP luminescence, 48 h | Potency, µM (series often up to 46.2 µM), for the others: at the highest dose activity change, negative = growth inhibition, actives largely listed as inhibitors; also: % is scaled to controls: 0 for no effect and ±100 for the full control effect; nearly all actives have a fitted effect of over 55% in size
#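 A cellular qHTS used chicken DT40 cells lacking endogenous Tdp1 but carrying stably transfected human TDP1. Compounds were applied without camptothecin, and cell growth kinetics were judged by ATP-dependent luminescence after ≥48 hr.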
# TDP1 block = inhibitors of human tyrosyl-DNA phosphodiesterase TDP1; Potency, µM (highest dose often 130 µM), for inactives: at the top dose activity change, negative = inhibition, actives largely listed as inhibitors; Q9NUW8; AID 485290; recombinant TDP1, AlphaScreen DNA substrate cleavage; actives 0.28% (n = 350,000); also: % is scaled to controls: 0 for no effect and ±100 for the full control effect; nearly all actives have a fitted effect of over 40% in size
# Target sequence (Q9NUW8 whole entry, looked up): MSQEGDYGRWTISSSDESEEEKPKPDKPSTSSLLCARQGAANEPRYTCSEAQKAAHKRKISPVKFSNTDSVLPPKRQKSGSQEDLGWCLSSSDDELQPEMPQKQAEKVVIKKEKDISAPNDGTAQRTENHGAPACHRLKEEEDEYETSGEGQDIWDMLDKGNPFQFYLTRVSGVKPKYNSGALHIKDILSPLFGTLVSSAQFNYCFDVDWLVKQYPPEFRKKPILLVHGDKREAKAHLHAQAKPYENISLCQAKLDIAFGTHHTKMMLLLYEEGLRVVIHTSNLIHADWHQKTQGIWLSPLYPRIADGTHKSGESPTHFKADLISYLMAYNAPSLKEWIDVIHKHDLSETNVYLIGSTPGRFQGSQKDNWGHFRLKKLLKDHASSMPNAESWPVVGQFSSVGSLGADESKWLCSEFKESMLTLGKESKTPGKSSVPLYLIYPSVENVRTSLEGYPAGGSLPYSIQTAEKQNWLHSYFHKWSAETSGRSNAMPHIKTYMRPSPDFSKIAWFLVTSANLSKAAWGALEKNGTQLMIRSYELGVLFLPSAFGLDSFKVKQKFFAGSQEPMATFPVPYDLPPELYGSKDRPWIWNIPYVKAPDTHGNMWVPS
#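 Signal: AlphaScreen proximity between streptavidin donor and anti-FITC acceptor beads on intact substrate. Reaction: Tdp1 1 nM, substrate 15 nM final, 5 min RT after 15 min compound preincubation.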
# ClpP mod = qHTS Assay for Activators of ClpP; ATP-dependent Clp protease proteolytic subunit (Bacillus subtilis (strain 168)), P80244; purified B. subtilis ClpP, FRET peptide cleavage, 20 min; Potency, µM (doses to about 57.5 µM), for the others: at the highest dose activity change, negative = active; actives 1.9% (n = 340,000); AID 651965, 2013; active = well fitted falling curve with a large enough effect; inconclusive = small, poorly fitted or top-dose-only effect; inactive = no such curve, though single readings can be large or run the other way; also: the source files actives as falling curves though it sought activators and does not explain the sign; nearly all actives have a fitted effect of over 65% in size
#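 FRET quenching reversal measured ClpP activation: 10 microg/mL B. subtilis ClpP at pH 8 with the FRET-FV decapeptide, read at 430 nm after 320 nm excitation. The 20-min minus 0-min signal was scaled between DMSO/no-enzyme wells and ADEP (5.8 microM final).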
# TDP1 cell CPT = growth inhibition of DT40 Tdp1-/-;hTDP1 cells with camptothecin (screen for TDP1 inhibitors); chicken DT40 Tdp1-/-;hTDP1 cells + 20 nM CPT, ATP luminescence, 48 h; Potency, µM (doses to about 46.2 µM), without a hit: top-dose activity change, negative = growth inhibition, actives largely listed as inhibitors; actives 12% (n = 420,000); AID 686979; also: % is scaled to controls: 0 for no effect and ±100 for the full control effect; nearly all actives have a fitted effect of over 55% in size
#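 Chicken DT40 Tdp1-/- cells complemented with human TDP1, 400 cells/well, exposed to compounds plus 20 nM camptothecin for at least 48 h at 37 C; viability read as ATP content by CellTiter-Glo luminescence.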
# ClpP inh valid = Bacillus subtilis ClpP inhibition, validated hit; shares compounds with ClpP mod; purified B. subtilis ClpP, FRET-FV substrate cleavage, 20 min; Potency, µM (series often up to 57.5 µM), inactives show at the highest dose activity change, negative = inhibition, usual class: inhibitors; actives 40% (n = 470); AID 743245; also: % is scaled to controls: 0 for no effect and ±100 for the full control effect; nearly all actives have a fitted effect of over 70% in size
# The depositor's hits bear a star; ? = inconclusive; / = not tested or not shown; [ ] = another dose, or the depositor's remark. Most compounds without a hit are left out; they make up all but 17% or so of the library. Unless noted, calls follow the shape of the dose curve; as a rule, active = well fitted curve in the direction sought with a large enough effect; inconclusive = small, poorly fitted or top-dose-only effect, or another doubt; inactive = no such curve, though single readings can be large; an effect the other way counts as inactive or inconclusive. Potency is read from the fitted curve at half-maximal effect.
SMILES,DT40 TDP1 no CPT,TDP1 block,ClpP mod,TDP1 cell CPT,others
COc1cccc(C(=O)NCCN2CCC(n3c(=O)[nH]c4ccccc43)CC2)c1,-32%,/,0%,-3%,
O=C(Nc1ccccc1OC(F)F)c1oc2ccccc2c1COc1ccccc1,-27%,0%,289%,2%,ClpP inh valid=19µM*
CC(C)(C)NC(=O)C(c1ccc(-c2ccccc2)cc1)n1c(=O)c(-c2cc3ccccc3[nH]2)nc2ccccc21 (centres undefined),15µM*,/,63%,?,ClpP inh valid=20%
Cc1cccc(OCC(=O)Nc2ccncc2)c1,?,/,/,4%,
O=CN1CCN(C(=O)Cc2ccc(Cl)cc2)CC1,-1%,/,-2%,0%,
O=C(CCOc1ccccc1)Nc1ccc(Br)cc1,-4%,/,7.9µM*,-4%,ClpP inh valid=0%
Cc1ccccc1Nc1c(-c2cc(Br)ccc2F)nc2ccccn12,-27%,-2%,4.5µM*,-25%,ClpP inh valid=-7%
O=C(Nc1ccc(Cl)cc1)Nc1nc(-c2ccccc2)cs1,-19%,-1%,2%,?,
COc1ccc(OCCN2CCC(C(=O)NC(c3ccsc3)c3ccccc3C)CC2)cc1 (centres undefined),?,/,-2%,?,
CCc1c(C)c(C#N)c2[nH]c3ccccc3n2c1=S,12µM*,5%,/,12µM*,
COc1ccc(C(=O)Nc2cc(C)nn2-c2cccc(F)c2)cc1OC,-29%,/,-2%,-17%,
Cc1ccc(F)cc1C(=O)N1CCCCC1c1cc(C(=O)Nc2ccccc2)no1 (centres undefined),?,/,1%,?,
O=C(c1ccccc1Cl)c1c(O)c2ccccc2oc1=O,-26%,/,1%,?,
CCOC(=O)c1c(NC(=O)c2ccc(S(=O)(=O)N3CCC(C)CC3)cc2)sc2c1CCN(C)C2,3.7µM*,5%,79%,3.7µM*,ClpP inh valid=?
CCOC(=O)c1cc2n(n1)C(C(F)(F)F)CC(C)N2 (centres undefined),-9%,0%,60%,-15%,ClpP inh valid=0%
CN(c1ccccc1C(=O)NC1CC2CCC1C2)S(=O)(=O)c1ccccc1 (centres undefined),-34%,3%,7.9µM*,-3%,ClpP inh valid=-3%
NN=C(c1cccc([N+](=O)[O-])c1)c1cccc([N+](=O)[O-])c1,?,/,/,1%,
Cc1ccc(-c2noc(CNC(=O)COc3cc(C)c(Br)c(C)c3)n2)cc1,-7%,-1%,-1%,-2%,
CCOC(=O)C1(C)CCN1C(=O)c1cc2ccccc2s1 (centres undefined),?,/,-13%,?,
CCOc1cc(C(=O)NCc2ccc3c(c2)CCN3C(=O)CC)cc(OCC)c1OCC,-19%,-1%,-2%,-10%,
COc1cc(C(=O)N(Cc2cc3ccccc3[nH]c2=O)CC2CCCO2)cc(OC)c1OC (centres undefined),5%,5%,-18%,0%,
Cc1cc(=O)oc2c(C)c(OC(=O)c3ccco3)ccc12,-21%,/,32%,-18%,ClpP inh valid=7%
Cn1c(=O)c(-c2ccc(Cl)cc2)nc2cnc(Nc3ccccc3)nc21,13%,/,/,6%,
O=C(Nc1ccc2c(c1)Cc1ccccc1-2)c1ccncc1,?,/,10µM*,-9%,ClpP inh valid=-6%
O=c1oc2cc(Oc3c([N+](=O)[O-])cc(C(F)(F)F)cc3[N+](=O)[O-])ccc2c2c1CCCC2,13µM*,3%,16%,8.2µM*,
SMILES,DT40 TDP1 no CPT,TDP1 block,ClpP mod,TDP1 cell CPT,others
CC1Cc2ccccc2N1c1nc(C2CC2)nc2c1nnn2Cc1ccccc1 (centres undefined),?,3%,7.1µM*,-19%,ClpP inh valid=27µM*
CCCCCCC[C@@H](C/C=C/CCC(=O)N(C)C/C(=C/Cl)C/C(=C\C(=O)N1C[C@H](O)CC1=O)OC)OC,9.2µM*,-15%,2%,9.2µM*,
CCn1c(-c2cccs2)nc2ccccc21,-29%,4%[56.1 µM],3.2µM*,-11%,ClpP inh valid=14µM*
CN1CCN(C(=O)c2cnn(-c3ccc(F)cc3F)c2C2CCN(C(=O)OC(C)(C)C)CC2)CC1,4%,-2%,-1%,10%,
CC1Cc2ccccc2N1C(=O)CSc1nc2c(c(=O)n(C)c(=O)n2C)n1Cc1ccccc1 (centres undefined),21µM*,7%,0%,23µM*,
COc1cc(SC)ccc1C(=O)N1CCn2c3c(c4cc(C)ccc42)CCCC31 (centres undefined),?,1%,-4%,-2%,
COc1ccc(C(C(=O)NC2CCCC2)N(C(=O)c2ccco2)c2cc3c(cc2C(C)=O)OCO3)cc1 (centres undefined),-26%,3%,3.2µM*,7%,ClpP inh valid=0%
Cc1cc(C)cc(C(=O)N(Cc2ccco2)c2c(N)n(Cc3ccccc3)c(=O)[nH]c2=O)c1,3%,0%[56.1 µM],10µM*,1%,ClpP inh valid=-1%
COC(=O)CN1CCN(C(=O)c2ccc(F)cc2)c2ccccc2C1,-11%,-2%,176%,2%,ClpP inh valid=1%
Cc1cc(C)n2nc(-c3sccc3-n3c(C)ccc3C)cc2n1,16µM*,3%,36%,23µM*,ClpP inh valid=?
Cc1ccc2[nH]c(=O)c(CN(Cc3ccc4c(c3)OCO4)Cc3nnnn3C3CCCC3)cc2c1,?,3%,81%,?,ClpP inh valid=-19%
CCc1cc2c(N3CCN(C(=O)c4ccco4)CC3)ncnc2s1,?,7%,2.8µM*,?,ClpP inh valid=-1%
COc1ccc(-c2oc3ncn4nc(COc5ccc(Cl)cc5)nc4c3c2-c2ccc(OC)cc2)cc1,-27%,-4%[12.3 µM],35%,-25%,ClpP inh valid=?
COc1cccc(C(=O)N(Cc2ccco2)c2ccccn2)c1,?,4%,-1%,?,
CN(C)c1cccc(C(=O)Nc2ccc(-c3nc4ccccc4s3)cc2)c1,13µM*,6%,3.5µM*,?,ClpP inh valid=-1%
Cc1cccc(C)c1NC(=O)C(c1ccc(-c2ccccc2)cc1)n1c(=O)c(-c2cc3ccccc3[nH]2)nc2ccccc21 (centres undefined),?,/,40%,?,ClpP inh valid=11%
O=C1Cc2cc(S(=O)(=O)N3CCNCC3)ccc2N1,-17%,1%,104%,-14%,ClpP inh valid=6%
CCN(Cc1ccccc1)C(=O)CCS(=O)(=O)c1cc(Br)cc2c1N(C(=O)C1CC1)CC2,?,-11%[12.3 µM],0%,?,
CCC(=O)Nc1cc(-c2nc3ccccc3s2)c(Cl)cc1Cl,-27%,5%,-19%,-13%,
Cc1nc2ccccn2c1C(=O)Nc1ccc2c(c1)OCCO2,-24%,5%,?,-23%,ClpP inh valid=-2%
Cc1c(OC(C)C(=O)N2C[C@H]3C[C@@H](C2)c2cccc(=O)n2C3)ccc2c3c(c(=O)oc12)CCC3 (some centres undefined),3%,/,5%,?,
COc1ccc(NC(=O)C2CCN(S(=O)(=O)c3ccc4c(c3)CCCC(=O)N4)CC2)cc1Cl,/,-5%,0%,/,
CCN(c1ccccc1)S(=O)(=O)c1ccc(OC)c(NC(=O)c2cc(F)c(F)c(F)c2F)c1,-17%,0%,41%,-25%,ClpP inh valid=?
C[C@@H]1CN([C@H](C)CO)S(=O)(=O)c2ccc(Br)cc2O[C@@H]1CN(C)C(=O)Nc1ccc(C(F)(F)F)cc1,?,/,0%,21µM*,
COc1ccc(Cl)cc1NC(=O)c1sc2nc(C)nc(N3CCOCC3)c2c1C,-1%,9%,1%,-19%,

# High-throughput results (PubChem BioAssay)
